± gives the uncertainty stated by the source.
system: FLX1; assay: cell viability z-score within plate (CellTiter-Glo), mean of 3 biological replicates; higher = higher viability relative to plate (less growth inhibition); settings: 2 µM; time (hr): 120
Procedure: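 FLX1 fibrolamellar carcinoma cells (DNAJB1-PRKACA fusion), 600 cells/well in 384-well plates, treated with a Selleck kinase inhibitor library (L1200) at 2 uM for 5 days (120 hr); viability by CellTiter-Glo. A z-score was computed within each plate and averaged over three biological replicates.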

Question: `Cc1nc(N)sc1-c1ccnc(Nc2ccc(N3CCOCC3)cc2)n1` was tested. Which “cell viability z-score within plate” value did it give?
Answer: 0.352 ± 0.28

Question: `CC(C)(C)c1ccc(S(=O)(=O)/C=C/C#N)cc1` was tested. Which “cell viability z-score within plate” value did it give?
Answer: -0.975 ± 1.1

Question: Which “cell viability z-score within plate” value does the source give for `CN1CCN(c2ccc3nc(-c4c(N)c5c(F)cccc5[nH]c4=O)[nH]c3c2)CC1` [Dovitinib (TKI-258, CHIR-258)] here?
Answer: 0.442 ± 0.46

Question: Which “cell viability z-score within plate” value does the source give for `CC(C)(C)c1cc(NC(=O)Nc2ccc(-c3cn4c(n3)sc3cc(OCCN5CCOCC5)ccc34)cc2)no1` [Quizartinib (AC220)] here?
Answer: -0.415 ± 0.29

system: FLX1 + dox-induced PRKAR1A G325D; assay: difference in log2 fold change of viability vs plate median (dox-induced PRKAR1A G325D minus uninduced); higher = compound less effective when PKA is inhibited; settings: concentration: not stated (2 or 5 uM); 5 days
Procedure: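 For each plate a log2 fold change vs the plate median was derived, and the values without dox were subtracted from those with dox, averaged over three biological replicates.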

Question: Which “difference in log2 fold change of viability” value (shortened to “difference in log2 fold change”) does the source give for `C[C@H](Nc1ncnc2nc[nH]c12)c1cc2cccc(Cl)c2c(=O)n1-c1ccccc1` [Duvelisib (IPI-145, INK1197)] here?
Answer: -0.0226

Question: For `Cc1c(F)cc(C(=O)NC2CC2)cc1-c1ccc(C(=O)NCC(C)(C)C)cn1`, which “difference in log2 fold change” value is on record?
Answer: -0.0149

Question: With `CC(=O)Nc1cccc(-n2c(=O)n(C3CC3)c(=O)c3c(Nc4ccc(I)cc4F)n(C)c(=O)c(C)c32)c1` as the molecule, how does the “difference in log2 fold change” value read?
Answer: -0.368

Question: Which “difference in log2 fold change” value does the source give for `O=C(c1ccc(/C=C/c2n[nH]c3ccccc23)cc1)N1CCNCC1` here?
Answer: -0.0816

Question: Which “difference in log2 fold change” value does the source give for `Clc1ccc(C2(c3ccc(-c4cn[nH]c4)cc3)CCNCC2)cc1` here?
Answer: 0.734

Question: Which “difference in log2 fold change” value does the source give for `NCC(=O)Nc1ccc(-n2nc(C(F)(F)F)cc2-c2ccc3c(ccc4ccccc43)c2)cc1` here?
Answer: 0.186

Question: With `COc1ccc(COc2cc3oc(=O)c4cc(C(C)O)ccc4c3cc2OC)cc1` (stereo unspecified) [Palomid 529 (P529)] as the molecule, how does the “difference in log2 fold change” value read?
Answer: -0.0394

From the supplement of paper PMC9925115
